Data published in the supplement of paper PMC10849652.
The full data set covers some 8,800 targets. This sample favours those with a hit. About 0.5% of all pairs of compound and target were hits.

Chain of UniProt O95071 (O95071 whole entry, looked up): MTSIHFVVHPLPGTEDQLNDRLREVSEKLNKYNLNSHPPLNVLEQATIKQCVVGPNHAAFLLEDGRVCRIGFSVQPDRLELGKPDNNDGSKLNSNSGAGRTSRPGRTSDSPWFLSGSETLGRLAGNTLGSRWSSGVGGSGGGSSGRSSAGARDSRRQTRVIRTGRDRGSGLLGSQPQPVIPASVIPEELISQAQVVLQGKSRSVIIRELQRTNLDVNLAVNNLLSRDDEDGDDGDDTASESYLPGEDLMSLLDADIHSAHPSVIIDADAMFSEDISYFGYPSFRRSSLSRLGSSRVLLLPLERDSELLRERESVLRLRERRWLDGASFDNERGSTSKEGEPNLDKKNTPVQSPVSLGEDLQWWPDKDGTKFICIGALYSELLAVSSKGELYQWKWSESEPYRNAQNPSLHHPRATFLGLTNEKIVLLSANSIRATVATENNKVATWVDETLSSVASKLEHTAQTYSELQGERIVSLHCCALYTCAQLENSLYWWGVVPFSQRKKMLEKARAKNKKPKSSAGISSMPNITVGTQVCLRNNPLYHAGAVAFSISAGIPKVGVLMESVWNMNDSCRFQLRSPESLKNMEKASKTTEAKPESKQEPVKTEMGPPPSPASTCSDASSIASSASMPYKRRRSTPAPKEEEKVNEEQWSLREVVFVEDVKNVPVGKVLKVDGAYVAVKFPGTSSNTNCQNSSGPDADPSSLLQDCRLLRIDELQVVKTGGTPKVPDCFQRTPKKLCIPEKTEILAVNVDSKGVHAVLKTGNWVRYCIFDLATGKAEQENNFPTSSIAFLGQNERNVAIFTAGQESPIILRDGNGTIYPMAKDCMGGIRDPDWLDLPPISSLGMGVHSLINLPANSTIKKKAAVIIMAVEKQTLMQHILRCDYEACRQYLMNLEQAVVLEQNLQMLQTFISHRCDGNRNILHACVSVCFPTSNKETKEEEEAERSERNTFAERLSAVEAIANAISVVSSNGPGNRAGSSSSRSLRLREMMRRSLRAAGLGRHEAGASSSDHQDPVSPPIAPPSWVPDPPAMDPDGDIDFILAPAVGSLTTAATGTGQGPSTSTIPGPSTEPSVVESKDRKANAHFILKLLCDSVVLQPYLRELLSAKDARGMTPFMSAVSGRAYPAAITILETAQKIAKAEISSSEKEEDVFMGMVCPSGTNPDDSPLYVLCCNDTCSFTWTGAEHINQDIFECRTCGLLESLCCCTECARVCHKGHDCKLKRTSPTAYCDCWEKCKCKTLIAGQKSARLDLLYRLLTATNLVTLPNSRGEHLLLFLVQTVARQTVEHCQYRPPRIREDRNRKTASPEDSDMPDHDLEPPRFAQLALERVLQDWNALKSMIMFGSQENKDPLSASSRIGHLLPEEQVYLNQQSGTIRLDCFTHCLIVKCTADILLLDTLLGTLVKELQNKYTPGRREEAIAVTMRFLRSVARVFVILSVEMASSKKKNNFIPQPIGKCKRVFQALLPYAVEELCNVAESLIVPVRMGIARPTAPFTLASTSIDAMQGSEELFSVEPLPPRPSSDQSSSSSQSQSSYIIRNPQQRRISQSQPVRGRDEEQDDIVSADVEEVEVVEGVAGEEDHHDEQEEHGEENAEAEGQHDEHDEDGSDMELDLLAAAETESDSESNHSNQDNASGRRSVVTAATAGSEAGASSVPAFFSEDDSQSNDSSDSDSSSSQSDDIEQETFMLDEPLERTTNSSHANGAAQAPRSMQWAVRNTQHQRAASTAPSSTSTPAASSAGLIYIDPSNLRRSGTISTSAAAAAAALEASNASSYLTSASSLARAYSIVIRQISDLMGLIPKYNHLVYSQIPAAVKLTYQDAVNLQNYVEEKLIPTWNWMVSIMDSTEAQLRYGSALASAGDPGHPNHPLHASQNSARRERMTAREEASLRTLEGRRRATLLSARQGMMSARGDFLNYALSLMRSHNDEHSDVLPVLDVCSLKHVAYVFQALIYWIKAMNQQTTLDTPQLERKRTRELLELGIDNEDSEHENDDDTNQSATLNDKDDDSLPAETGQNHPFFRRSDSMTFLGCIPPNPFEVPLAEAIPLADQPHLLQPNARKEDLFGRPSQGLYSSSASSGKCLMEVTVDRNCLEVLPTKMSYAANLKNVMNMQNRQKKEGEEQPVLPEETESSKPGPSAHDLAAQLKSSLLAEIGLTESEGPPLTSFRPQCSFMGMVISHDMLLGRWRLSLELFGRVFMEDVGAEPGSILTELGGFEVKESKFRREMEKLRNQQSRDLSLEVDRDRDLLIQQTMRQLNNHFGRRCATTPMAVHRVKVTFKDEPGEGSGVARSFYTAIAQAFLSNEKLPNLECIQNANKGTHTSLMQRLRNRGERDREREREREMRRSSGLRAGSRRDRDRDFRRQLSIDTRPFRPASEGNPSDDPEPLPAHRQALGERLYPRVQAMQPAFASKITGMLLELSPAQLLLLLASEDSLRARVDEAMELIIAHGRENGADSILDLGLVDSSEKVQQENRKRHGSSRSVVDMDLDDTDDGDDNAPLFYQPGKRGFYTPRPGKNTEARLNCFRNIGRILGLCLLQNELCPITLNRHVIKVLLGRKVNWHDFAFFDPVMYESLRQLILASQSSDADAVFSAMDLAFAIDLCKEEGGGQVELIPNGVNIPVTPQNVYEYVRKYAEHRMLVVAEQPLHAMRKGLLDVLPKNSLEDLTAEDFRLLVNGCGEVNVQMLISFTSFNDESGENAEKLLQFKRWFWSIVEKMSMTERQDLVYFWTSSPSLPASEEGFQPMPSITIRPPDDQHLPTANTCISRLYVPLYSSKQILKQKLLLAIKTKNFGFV
Chain of UniProt P42167 (P42167 whole entry, looked up): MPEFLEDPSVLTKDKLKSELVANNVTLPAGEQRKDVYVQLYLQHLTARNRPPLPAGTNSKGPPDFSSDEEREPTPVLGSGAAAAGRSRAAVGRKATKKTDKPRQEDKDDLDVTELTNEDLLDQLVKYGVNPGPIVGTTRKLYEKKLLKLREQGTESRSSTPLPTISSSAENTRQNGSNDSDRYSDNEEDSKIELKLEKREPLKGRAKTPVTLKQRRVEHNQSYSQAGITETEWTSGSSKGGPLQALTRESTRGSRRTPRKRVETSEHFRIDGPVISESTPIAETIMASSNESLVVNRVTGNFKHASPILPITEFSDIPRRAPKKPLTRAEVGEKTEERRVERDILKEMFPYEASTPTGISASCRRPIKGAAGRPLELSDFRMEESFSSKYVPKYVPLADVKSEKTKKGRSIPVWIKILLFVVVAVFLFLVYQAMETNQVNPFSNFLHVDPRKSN
Chain of UniProt Q9H892 (Q9H892 whole entry, looked up): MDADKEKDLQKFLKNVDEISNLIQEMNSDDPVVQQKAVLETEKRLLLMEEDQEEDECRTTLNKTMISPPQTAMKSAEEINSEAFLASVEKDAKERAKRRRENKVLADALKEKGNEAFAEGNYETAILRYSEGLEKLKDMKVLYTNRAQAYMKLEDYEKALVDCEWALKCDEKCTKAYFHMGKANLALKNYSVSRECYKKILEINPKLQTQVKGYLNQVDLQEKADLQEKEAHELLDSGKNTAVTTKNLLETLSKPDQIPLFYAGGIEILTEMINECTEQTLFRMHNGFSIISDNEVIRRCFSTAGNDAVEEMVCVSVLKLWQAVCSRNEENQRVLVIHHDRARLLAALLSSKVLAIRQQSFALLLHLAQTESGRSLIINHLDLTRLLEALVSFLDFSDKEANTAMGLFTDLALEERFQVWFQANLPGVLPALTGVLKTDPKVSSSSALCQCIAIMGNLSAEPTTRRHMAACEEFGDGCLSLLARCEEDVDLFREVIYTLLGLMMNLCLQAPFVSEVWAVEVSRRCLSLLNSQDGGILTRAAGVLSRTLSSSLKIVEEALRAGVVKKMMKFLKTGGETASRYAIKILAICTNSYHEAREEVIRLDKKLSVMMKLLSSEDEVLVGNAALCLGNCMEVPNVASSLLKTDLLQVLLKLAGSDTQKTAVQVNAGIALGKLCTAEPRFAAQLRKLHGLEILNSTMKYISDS
Chain of UniProt P06753 (P06753 whole entry, looked up): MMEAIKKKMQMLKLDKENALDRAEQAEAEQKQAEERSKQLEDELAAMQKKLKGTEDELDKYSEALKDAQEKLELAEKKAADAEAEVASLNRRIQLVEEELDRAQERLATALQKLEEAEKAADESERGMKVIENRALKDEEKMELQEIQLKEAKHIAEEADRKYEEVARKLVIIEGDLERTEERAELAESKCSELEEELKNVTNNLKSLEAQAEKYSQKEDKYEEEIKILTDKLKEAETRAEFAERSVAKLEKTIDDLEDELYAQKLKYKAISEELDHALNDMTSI
Chain of UniProt Q6NXR4 (Q6NXR4 whole entry, looked up): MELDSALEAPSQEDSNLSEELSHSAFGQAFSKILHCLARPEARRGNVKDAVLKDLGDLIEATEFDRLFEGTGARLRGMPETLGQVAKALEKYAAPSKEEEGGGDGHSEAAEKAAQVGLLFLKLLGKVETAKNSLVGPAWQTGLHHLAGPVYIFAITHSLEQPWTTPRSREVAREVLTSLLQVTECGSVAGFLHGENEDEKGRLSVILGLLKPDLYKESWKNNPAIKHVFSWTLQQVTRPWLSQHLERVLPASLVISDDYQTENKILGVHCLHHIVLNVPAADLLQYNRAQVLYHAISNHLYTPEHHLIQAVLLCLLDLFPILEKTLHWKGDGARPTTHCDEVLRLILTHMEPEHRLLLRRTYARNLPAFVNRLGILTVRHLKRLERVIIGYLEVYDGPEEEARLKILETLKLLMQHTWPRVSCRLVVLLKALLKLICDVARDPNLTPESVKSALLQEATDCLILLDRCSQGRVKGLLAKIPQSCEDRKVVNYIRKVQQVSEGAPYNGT
Chain of UniProt Q5U3C3 (Q5U3C3 whole entry, looked up): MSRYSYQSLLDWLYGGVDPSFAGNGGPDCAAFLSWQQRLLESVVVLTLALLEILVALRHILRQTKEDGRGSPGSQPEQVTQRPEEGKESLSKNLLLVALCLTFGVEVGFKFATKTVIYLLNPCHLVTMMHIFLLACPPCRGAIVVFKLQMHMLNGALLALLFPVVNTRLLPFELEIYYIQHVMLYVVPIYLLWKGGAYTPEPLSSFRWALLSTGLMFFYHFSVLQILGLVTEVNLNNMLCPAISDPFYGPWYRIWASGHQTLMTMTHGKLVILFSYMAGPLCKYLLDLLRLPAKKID

Each target was assayed with C1=CC2=C(C=CC(=C2)/C=C\3/C(=O)NC(=NCC4=CC=CS4)S3)N=C1 (assay: log2 fold change, soluble protein after heating vs DMSO (PISA); higher = thermal stabilisation; K562 lysate, 10 uM; active = over 0.2 and 3.5 SD of the protein, either way, in both replicates (recomputed)).
Method in brief: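 Thermal stability, expressed as log-two fold change relative to solvent controls, is given from duplicates. Crude K562 extract in PBS pH 7.4 with 1 mM MgCl2, at 1 mg/mL protein, was treated with 10 μM compound for 30 min and heated in aliquots for 3 min across 48°C-58°C. After pooling, adjustment to 0.5% NP-40 at 4°C and centrifugation at 21,000xg for 90 min, supernatant protein was measured by TMTpro 16plex LC-MS/MS with channel sums equalised.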
For TOR3A (UniProt Q9H497), the log2 fold change was -0.008 (inactive). TRAF2 isoform 2 (UniProt Q12933) was tested, and the log2 fold change was 0.013 (inactive). In the case of TBRG4 (UniProt Q969Z0), the log2 fold change is reported as 0.001 (inactive). For TBL3 (UniProt Q12788), the log2 fold change was 0.037 (inactive). For UBE3B (UniProt Q7Z3V4), the log2 fold change was 0.056 (inactive). For TRA2A (UniProt Q13595), the log2 fold change was -0.03 (inactive). In the case of TJP1 isoform 2 (UniProt Q07157), the log2 fold change is reported as -0.007 (inactive). For TPM4 isoform 2 (UniProt P67936), the log2 fold change was 0.067 (inactive). In the case of TUBGCP3 (UniProt Q96CW5), the log2 fold change is reported as 0.044 (inactive). For TGOLN2 isoform 7 (UniProt O43493), the log2 fold change was 0.022 (inactive). With TSPAN13 (UniProt O95857) the log2 fold change was 0.003 (inactive). With TIMELESS (UniProt Q9UNS1) the log2 fold change was -0.003 (inactive). TRMT2A (UniProt Q8IZ69) was tested, and the log2 fold change was 0.012 (inactive). With TTC12 isoform 2 (UniProt Q9H892) the log2 fold change was 0.007 (inactive). For TMPO (UniProt P42167), the log2 fold change was -0.027 (inactive). For TBK1 (UniProt Q9UHD2), the log2 fold change was 0.006 (inactive). In the case of TGFBRAP1 (UniProt Q8WUH2), the log2 fold change is reported as -0.002 (inactive). TMEM14C (UniProt Q9P0S9) was tested, and the log2 fold change was -0.011 (inactive). In the case of TMEM164 (UniProt Q5U3C3), the log2 fold change is reported as -0.093 (inactive). For TPM3 (UniProt P06753), the log2 fold change was -0.042 (inactive). TTI2 (UniProt Q6NXR4) was tested, and the log2 fold change was 0.047 (inactive). For TBC1D23 (UniProt Q9NUY8), the log2 fold change was 0.022 (inactive). With TRIM25 (UniProt Q14258) the log2 fold change was -0.004 (inactive). For UBE2D1 (UniProt P51668), the log2 fold change was -0.007 (inactive). With TPP2 (UniProt Q5VZU9) the log2 fold change was -0.012 (inactive). TRMT12 (UniProt Q53H54) was tested, and the log2 fold change was 0.058 (inactive). In the case of TCAF2 (UniProt A6NFQ2), the log2 fold change is reported as -0.059 (inactive). For TRIM56 (UniProt Q9BRZ2), the log2 fold change was -0.049 (inactive). TTC27 (UniProt Q6P3X3) was tested, and the log2 fold change was 0.004 (inactive). UBR5 (UniProt O95071) was tested, and the log2 fold change was -0.002 (inactive). TROAP (UniProt Q12815) was tested, and the log2 fold change was -0.036 (inactive). In the case of TUBGCP2 isoform 4 (UniProt Q9BSJ2), the log2 fold change is reported as 0.025 (inactive). With TTC5 (UniProt Q8N0Z6) the log2 fold change was -0.034 (inactive). TRIM33 (UniProt H0Y612) was tested, and the log2 fold change was -0.126 (inactive). TP53RK (UniProt Q96S44) was tested, and the log2 fold change was -0.24 (active). TFCP2 (UniProt Q12800) was tested, and the log2 fold change was 0.01 (inactive). With TIAL1 isoform 2 (UniProt Q01085) the log2 fold change was -0.015 (inactive). In the case of TRIM65 (UniProt Q6PJ69), the log2 fold change is reported as 0.021 (inactive). In the case of TTF2 (UniProt Q9UNY4), the log2 fold change is reported as -0.001 (inactive). For TRAPPC9 isoform 2 (UniProt Q96Q05), the log2 fold change was 0.006 (inactive).
